This note sets out measurements from PubChem BioAssay (Tox21).

Assay [1] in a line: qHTS assay to identify small molecule antagonists of the estrogen receptor alpha (ER-alpha) signaling pathway using the BG1 cell line in the presence of 0.1 nM 17-beta-estradiol - cell viability counter screen (AID 1259241). Further: on the % scale 0 is the no-effect control and ±100 the full control effect; nearly all actives have a fitted effect of over 40% in size. In short, it runs like this:
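Following 5 days in phenol red-free medium with charcoal-stripped serum, VM7Luc4E2 cells received test compounds alongside 0.1 nM 17beta-estradiol (final) at 37C for 22 hr. Live cells were then quantified via protease-substrate fluorescence.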
On the technique in general: Quantitative high-throughput screening tests each substance at several concentrations.

Assay [2] is described as follows: qHTS assay to identify small molecule HDAC inhibitors (AID 1259364).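 Further: wild-type HCT-116 cells with endogenous class I/II HDAC activity; top concentration of the series differs between compounds; on the % scale 0 is the no-effect control and ±100 the full control effect; nearly all actives have a fitted effect of over 45% in size.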 In a few lines: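 After a 2 hr compound incubation (37C, 5% CO2), HCT-116 cells seeded at 1,500/well the day before received HDAC-Glo reagent; signal read as luminescence after 30 min at room temperature.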
The nature of assay [3]: qHTS assay to identify small molecule HDAC inhibitors - cell viability counter screen (AID 1259365). Further: series mostly up to about 92 µM; on the % scale 0 is the no-effect control and ±100 the full control effect; nearly all actives have a fitted effect of over 50% in size. In a few lines:
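HCT-116 wild-type, overnight attachment; 2hr drug exposure, 37C; CellTiter-Glo luminescent ATP readout after 30min RT.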

The nature of assay [4]: qHTS assay to identify small molecule agonists of the sonic hedgehog signaling (Shh) pathway - cell viability counter screen (AID 1259366). Further: nearly all actives have a fitted effect of over 50% in size. Further: potency means the concentration at half of the fitted maximal effect. On viability change, negative = cytotoxic: on the % scale 0 is the no-effect control and ±100 the full control effect. In short, it runs like this:
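Compounds in DMSO were pin-transferred onto 3T3 Gli1-Luc cells that had settled 4hr; plates then stood 24hr at 37C and 5% CO2. One hour before the end, CellTiter-Fluor was added and fluorescence recorded.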

Assay [5] can be described thus: qHTS assay to identify small molecule antagonists of the sonic hedgehog signaling (Shh) pathway - cell viability counter screen (AID 1259367). Further: nearly all actives have a fitted effect of over 55% in size. Further: potency means the concentration at half of the fitted maximal effect. In a few lines:
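Tox21 library chemicals were tested on a Gli1-Luc NIH/3T3 clone (2,000 cells/well) stimulated by conditioned medium; viability was quantified as fluorescence from CellTiter-Fluor reagent added at 23 hr.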

The nature of assay [6]: qHTS assay to identify small molecule agonists of the sonic hedgehog signaling (Shh) pathway (AID 1259368; calls by dose curve;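 further: NIH/3T3-derived 3T3Gli1-Luc cells carrying a stable Gli1-driven firefly luciferase reporter; series mostly up to about 92 µM; on the % scale 0 is the no-effect control and ±100 the full control effect; nearly all actives have a fitted effect of over 15% in size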). In short, it runs like this:
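Stable NIH/3T3 Gli1-Luc reporter clone; 24 hr cpd exposure after a 4 hr settling period; luminescence endpoint.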

Assay [7] is described as follows: qHTS assay to identify small molecule antagonists of the sonic hedgehog signaling (Shh) pathway (AID 1259369; calls by dose curve; further: nearly all actives have a fitted effect of over 45% in size; further: potency means the concentration at half of the fitted maximal effect). In short, it runs like this:
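Gli1 transcriptional reporter (firefly Luc) in NIH/3T3 background, conditioned-medium activated. 24hr exposure, luminescence endpoint.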

A short description of assay [8]: qHTS assay to identify small molecule agonists of the androgen receptor (AR) signaling pathway in the presence of an antagonist - cell viability counter screen (AID 1259379). Further: nearly all actives have a fitted effect of over 25% in size. Further: potency means the concentration at half of the fitted maximal effect. In a few lines:
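Counter screen for cell viability run in parallel with the AR agonist-mode luciferase assay. MDA-kb2 cells were co-treated with nilutamide (3.0uM final) and compounds, then incubated 16 hr at 37C, and CellTiter-Fluor fluorescence was measured.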

Assay [9] can be described thus: qHTS assay to identify small molecule agonists of the estrogen receptor beta (ER-beta) signaling pathway - cell viability counter screen (AID 1259380). Further: nearly all actives have a fitted effect of over 30% in size. Further: potency means the concentration at half of the fitted maximal effect. In short, it runs like this: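 In this qHTS counter screen, HEK293T cells carrying an ER-beta/UAS beta-lactamase reporter, grown in 2% charcoal-stripped FBS, received compound for 16 hr; ATP-based CellTiter-Glo luminescence was then read after 30 min at room temperature.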

Assay [10] is described as follows: qHTS assay to identify small molecule antagonists of the estrogen receptor beta (ER-beta) signaling pathway - cell viability counter screen (AID 1259382). Further: nearly all actives have a fitted effect of over 55% in size. Further: potency means the concentration at half of the fitted maximal effect. In short, it runs like this: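 HEK293T ER-beta-UAS-bla, 2% charcoal-stripped FBS; compounds + 1nM E2 16 hr 37C; CellTiter-Glo luminescence, 30 min RT.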
A short description of assay [11]: qHTS assay to identify small molecule agonists or antagonists of the thyroid stimulating hormone receptor (TSHR) signaling pathway - wild type cell line counter screen (AID 1259384; calls by dose curve; further: on the % scale 0 is the no-effect control and ±100 the full control effect). In a few lines: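 Wild-type Hek293 cells, 800/well, 18 h at 37C, then compound with Ro20-1724 for 30 min RT. cAMP by HTRF (cAMP-d2/anti-cAMP cryptate), 1 h RT, fluorescence read. 15 concentrations, triplicates.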

The target of assay [12] is Thyrotropin receptor (Homo sapiens) (UniProt P16473). Nature of the assay: qHTS assay to identify small molecule antagonists of the thyroid stimulating hormone receptor (TSHR) signaling pathway (AID 1259385; calls by dose curve; further: on the % scale 0 is the no-effect control and ±100 the full control effect; nearly all actives have a fitted effect of over 20% in size). In a few lines:
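TSHR-HEK293 cells (800/well) plated 18 h, then compounds with Ro20-1724 and TSH at 1.5 ng/mL final, 30 min at room temperature. cAMP quantified by HTRF (cAMP-d2/anti-cAMP-cryptate, 1 h); 15 concentrations in triplicate.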

A short description of assay [13]: qHTS assay to identify small molecule agonists of the estrogen receptor alpha (ER-alpha) signaling pathway in the presence of an antagonist - cell viability counter screen (AID 1259386).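 Further: cells exposed to compounds for 22 h at 37 °C before the viability read; nearly all actives have a fitted effect of over 30% in size.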 Further: potency means the concentration at half of the fitted maximal effect. In a few lines:
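Steps: 5-day stripped-FBS culture; seed and incubate 24hr; add ICI-182,780 (10.0nM final); pin 15-point compound titration; incubate 22hr at 37C; add CellTiter-Fluor at 21hr; read fluorescence.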

The target in assay [14] is Estrogen receptor beta (Homo sapiens) (UniProt Q92731). Nature of the assay: qHTS assay to identify small molecule agonists of the estrogen receptor beta (ER-beta) signaling pathway (AID 1259377; active means well fitted activation curve with a large enough effect in the signal ratio in the repeat runs, not every such curve was filed as active; the % refers to the signal ratio; further: on the % scale 0 is the no-effect control and ±100 the full control effect). In a few lines:
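qHTS in ER-beta-UAS-bla HEK293T cells: 6 hr settling, then 16 hr compound at 37C, then LiveBLAzer substrate 2 h at RT before fluorescence reading.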

Assay [15] has the same target. Nature of the assay: qHTS assay to identify small molecule antagonists of the estrogen receptor beta (ER-beta) signaling pathway (AID 1259378; active means well fitted inhibition curve with a large enough effect in the signal ratio in the repeat runs, not every such curve was filed as active; the % refers to the signal ratio; further: on the % scale 0 is the no-effect control and ±100 the full control effect). In short, it runs like this: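 ER-beta-UAS-bla HEK293T cells in 2% charcoal-stripped FBS medium treated with compound plus 1nM final 17-beta-estradiol for 16 hr at 37C. Beta-lactamase reporter read by FRET substrate fluorescence after 2 hours at room temperature.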

Assay [16] has as its target Estrogen receptor (Homo sapiens) (UniProt P03372). Nature of the assay: qHTS assay to identify small molecule agonists of the estrogen receptor alpha (ER-alpha) signaling pathway in the presence of an antagonist (AID 1259383; calls by dose curve; further: top concentration of the series differs between compounds; on the % scale 0 is the no-effect control and ±100 the full control effect; nearly all actives have a fitted effect of over 15% in size). In short, it runs like this:
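ER-alpha agonism measured under antagonist challenge: 10.0nM ICI-182,780 (final) plus compound, 15 concentrations, 22hr, VM7Luc4E2 ERE-luciferase cells. Read by luminescence.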

Assay [17] is described as follows: qHTS assay to identify small molecule antagonists of the androgen receptor (AR) signaling pathway using the MDA cell line in the presence of 0.5 nM R1881 - cell viability counter screen (AID 1259242). Further: nearly all actives have a fitted effect of over 45% in size. Further: potency means the concentration at half of the fitted maximal effect. In a few lines: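 Human breast carcinoma MDA-kb2 cells, cultured without CO2, receive compounds alongside 0.5 nM (final) R1881 agonist. After 16 hr at 37C, viability is taken as live-cell protease signal.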

The target in assay [18] is Androgen receptor (Homo sapiens) (UniProt P10275). Nature of the assay: qHTS assay to identify small molecule antagonists of the androgen receptor (AR) signaling pathway using the MDA cell line in the presence of 0.5 nM R1881 (AID 1259243). Further: potency means the concentration at half of the fitted maximal effect; nearly all actives have a fitted effect of over 50% in size. In a few lines: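 Cells: MDA-kb2 (MMTV-luc). Stimulus: 0.5 nM R1881. Time: 16 hr, 37C, no CO2. Detection: ONE-Glo luminescence after 30 min at RT.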
Sequence of Androgen receptor (Homo sapiens) (P10275 whole entry, looked up): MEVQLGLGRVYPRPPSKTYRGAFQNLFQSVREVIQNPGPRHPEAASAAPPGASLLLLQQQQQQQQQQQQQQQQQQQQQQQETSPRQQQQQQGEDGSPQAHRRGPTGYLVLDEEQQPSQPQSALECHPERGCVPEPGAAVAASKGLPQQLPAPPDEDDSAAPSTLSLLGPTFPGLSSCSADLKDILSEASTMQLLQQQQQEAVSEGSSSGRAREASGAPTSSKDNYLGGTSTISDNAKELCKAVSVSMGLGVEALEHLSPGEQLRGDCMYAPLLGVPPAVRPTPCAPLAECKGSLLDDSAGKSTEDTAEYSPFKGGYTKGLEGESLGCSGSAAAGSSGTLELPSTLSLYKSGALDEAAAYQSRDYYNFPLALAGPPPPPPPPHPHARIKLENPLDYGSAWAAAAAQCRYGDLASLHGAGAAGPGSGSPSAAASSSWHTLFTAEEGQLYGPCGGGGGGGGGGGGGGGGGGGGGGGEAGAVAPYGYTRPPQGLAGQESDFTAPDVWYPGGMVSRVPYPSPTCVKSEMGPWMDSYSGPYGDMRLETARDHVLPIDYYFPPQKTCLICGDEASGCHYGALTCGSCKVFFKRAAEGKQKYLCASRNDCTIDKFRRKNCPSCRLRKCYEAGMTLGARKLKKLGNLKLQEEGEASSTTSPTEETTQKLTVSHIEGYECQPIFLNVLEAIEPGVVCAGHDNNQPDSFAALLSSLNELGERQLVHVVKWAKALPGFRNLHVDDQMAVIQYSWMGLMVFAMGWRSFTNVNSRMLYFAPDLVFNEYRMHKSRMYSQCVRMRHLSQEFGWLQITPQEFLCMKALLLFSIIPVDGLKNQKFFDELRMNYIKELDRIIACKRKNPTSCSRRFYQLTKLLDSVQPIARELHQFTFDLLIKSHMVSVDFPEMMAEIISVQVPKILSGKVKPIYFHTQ

The target of assay [19] is Estrogen receptor (Homo sapiens) (UniProt P03372). Nature of the assay: qHTS assay to identify small molecule antagonists of the estrogen receptor alpha (ER-alpha) signaling pathway using the BG1 cell line in the presence of 0.1 nM 17-beta-estradiol (AID 1259244). Further: nearly all actives have a fitted effect of over 50% in size. Further: potency means the concentration at half of the fitted maximal effect. In short, it runs like this:
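Seeding of stripped-serum-adapted VM7Luc4E2 cells, 24 h attachment, compound transfer, then 0.1 nM final 17beta-estradiol; after 22 h incubation, ONE-Glo reagent and luminescence reading.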

The target in assay [20] is Androgen receptor (Homo sapiens) (UniProt P10275). Nature of the assay: qHTS assay to identify small molecule agonists of the androgen receptor (AR) signaling pathway in the presence of an antagonist (AID 1259381; calls by dose curve; further: on the % scale 0 is the no-effect control and ±100 the full control effect; nearly all actives have a fitted effect of over 15% in size). In short, it runs like this:
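AR antagonist background: nilutamide 3.0uM final. Cell line: MDA-kb2, MMTV-driven luciferase, responsive to both AR and GR. Exposure 16hr, 37C, no CO2; ONE-Glo luminescence.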

A number with no mark means an inactive call. Results filed as inconclusive are left out. The source made the active and inactive calls. Unless noted, the call rests on the fitted dose curve; in most records, active means well fitted curve in the direction sought with a large enough effect in the repeat runs; inconclusive means weak or mixed curves; inactive means no such curve, though single readings can be large; an effect the other way counts as inactive or inconclusive.

Sequence of Estrogen receptor (Homo sapiens) (P03372 whole entry, looked up): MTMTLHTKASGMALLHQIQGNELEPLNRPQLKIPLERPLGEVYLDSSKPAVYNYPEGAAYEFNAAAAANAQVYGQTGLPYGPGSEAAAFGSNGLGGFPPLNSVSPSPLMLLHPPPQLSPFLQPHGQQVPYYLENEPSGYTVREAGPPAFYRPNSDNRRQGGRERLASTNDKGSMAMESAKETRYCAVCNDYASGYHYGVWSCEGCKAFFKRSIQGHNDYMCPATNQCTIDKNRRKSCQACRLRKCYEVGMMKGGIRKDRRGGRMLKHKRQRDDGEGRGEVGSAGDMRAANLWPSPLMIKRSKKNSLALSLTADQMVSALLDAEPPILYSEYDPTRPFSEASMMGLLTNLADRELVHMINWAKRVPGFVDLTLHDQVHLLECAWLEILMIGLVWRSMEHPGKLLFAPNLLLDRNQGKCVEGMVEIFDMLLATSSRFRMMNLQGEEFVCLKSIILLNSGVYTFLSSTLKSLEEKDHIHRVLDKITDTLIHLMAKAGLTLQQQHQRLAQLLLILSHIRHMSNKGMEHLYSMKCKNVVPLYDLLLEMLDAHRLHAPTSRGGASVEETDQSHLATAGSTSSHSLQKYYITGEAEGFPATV
Sequence of Estrogen receptor beta (Homo sapiens) (Q92731 whole entry, looked up): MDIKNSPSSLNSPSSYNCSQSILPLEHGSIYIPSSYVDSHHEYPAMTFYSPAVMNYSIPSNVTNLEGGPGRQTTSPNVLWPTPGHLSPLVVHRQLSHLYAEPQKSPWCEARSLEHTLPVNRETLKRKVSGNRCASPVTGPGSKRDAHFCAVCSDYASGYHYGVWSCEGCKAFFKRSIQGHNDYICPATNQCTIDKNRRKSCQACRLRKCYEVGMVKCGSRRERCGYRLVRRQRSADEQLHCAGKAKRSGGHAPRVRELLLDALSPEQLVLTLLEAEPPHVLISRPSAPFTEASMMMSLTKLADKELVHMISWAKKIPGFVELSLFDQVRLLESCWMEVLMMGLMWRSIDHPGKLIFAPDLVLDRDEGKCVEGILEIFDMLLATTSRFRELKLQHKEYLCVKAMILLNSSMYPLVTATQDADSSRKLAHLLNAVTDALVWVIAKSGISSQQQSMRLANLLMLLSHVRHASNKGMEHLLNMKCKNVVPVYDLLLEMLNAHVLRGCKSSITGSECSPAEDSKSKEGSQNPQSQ
Sequence of Thyrotropin receptor (Homo sapiens) (P16473 whole entry, looked up): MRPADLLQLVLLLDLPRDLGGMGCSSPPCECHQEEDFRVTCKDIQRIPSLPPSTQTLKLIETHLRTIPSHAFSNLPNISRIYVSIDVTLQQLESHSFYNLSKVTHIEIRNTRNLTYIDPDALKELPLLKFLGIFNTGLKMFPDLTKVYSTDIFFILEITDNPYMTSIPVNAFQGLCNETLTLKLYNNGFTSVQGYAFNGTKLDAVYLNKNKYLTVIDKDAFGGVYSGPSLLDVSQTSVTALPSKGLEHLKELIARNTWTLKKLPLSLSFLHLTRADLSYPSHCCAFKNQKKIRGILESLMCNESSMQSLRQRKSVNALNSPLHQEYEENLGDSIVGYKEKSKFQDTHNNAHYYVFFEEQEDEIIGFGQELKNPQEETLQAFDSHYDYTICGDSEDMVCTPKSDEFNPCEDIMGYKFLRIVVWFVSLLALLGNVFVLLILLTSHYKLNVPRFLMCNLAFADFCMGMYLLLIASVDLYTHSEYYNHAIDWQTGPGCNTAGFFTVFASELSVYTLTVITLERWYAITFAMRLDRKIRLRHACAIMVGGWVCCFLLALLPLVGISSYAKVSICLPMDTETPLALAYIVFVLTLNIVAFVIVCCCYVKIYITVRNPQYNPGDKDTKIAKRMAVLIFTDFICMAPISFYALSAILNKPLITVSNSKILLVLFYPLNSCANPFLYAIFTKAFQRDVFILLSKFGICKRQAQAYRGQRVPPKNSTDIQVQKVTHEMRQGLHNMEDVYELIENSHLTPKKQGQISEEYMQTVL

With `Clc1c(Cl)c(Cl)c(Cl)c(Cl)c1Cl`, the activity change, negative = cytotoxicity in assay [1] was 2.59% [at 8.39 µM]; in [3], 0.165% [at 8.39 µM]; in [8] it was 1.03% [at 8.39 µM]; in [9], 0.531% [at 8.39 µM]; in assay [10], 8.34% [at 8.39 µM]; in [13], 1.86% [at 8.39 µM]. For the same compound, the activity change, negative = inhibition is 1.74% [at 8.39 µM] in assay [2], 3.84% [at 8.39 µM] in assay [7] and 2.16% [at 8.39 µM] in assay [12]. The viability change, negative = cytotoxic was 1.7% [at 8.39 µM] in [4] and 2.78% [at 8.39 µM] in assay [5]. Also, the activity change in [6] is -0.252% [at 8.39 µM, hits give high values]. Further, the cAMP activity change in assay [11] was -1.12% [at 8.39 µM, hits give high values].

For the compound `Nc1nc(N)nc(Cl)n1`, the Potency result in assay [1], in assay [2], in [3], in assay [4], in assay [5] and in [7] was “inactive” throughout. For the same compound, the Potency result in assay [14], in assay [15], in assay [9], in [10], in assay [16] and in assay [11] was “inactive” each time. The Potency result in assay [12] and in assay [13] was “inactive” each time.

`O=[N+]([O-])[O-].[Tl+]`: the Potency entry in assay [1], in [2], in assay [3], in [4], in [5] and in assay [6] was “inactive” each time. For the same compound, the Potency result in assay [8], in assay [10], in assay [11], in assay [12] and in [13] was “inactive” in each case. For the same compound, the Potency in assay [9] is 0.346 µM (active).

Turning to `CN1CCc2cc(Cl)c(O)cc2[C@H]2c3ccccc3CC[C@@H]21`, the Potency entry in assay [17], in assay [2], in assay [3], in assay [7], in assay [10] and in assay [16] was “inactive” in each case. Besides, the Potency entry in assay [11] and in [12] was “inactive” each time. For the same compound, the Potency in assay [4] is 4.73 µM (active); in assay [5], 11.9 µM (active); in assay [9], 15 µM (active).

Turning to `O=C(N[C@@H]1N=C(c2ccccc2F)c2cccc3c2N(CC3)C1=O)c1cc2ccccc2[nH]1`, the Potency entry in assay [17], in [3], in [4], in assay [5], in assay [6] and in [7] was “inactive” in each case. Also, the Potency result in [14], in [15], in assay [9], in assay [10], in assay [11] and in assay [12] was “inactive” in each case. In assay [13], the Potency entry was “inactive”.

As for `CCC(OC(C)=O)C(CC(C)NC)(c1ccccc1)c1ccccc1` (stereo not given), the Potency in assay [17] was 43.6 µM (active); in assay [18], 27.5 µM (active); in assay [19], 69.2 µM (active); in assay [4] it was 34.7 µM (active); in [5], 61.6 µM (active); in assay [7], 30.9 µM (active). For the same compound, the Potency in assay [8] is 49 µM (active); in [9], 49 µM (active); in assay [10], 54.9 µM (active). For the same compound, the Potency result in assay [2], in assay [3], in assay [16], in assay [11] and in assay [13] was “inactive” each time.

Take `CO/N=C(/C1=NOCCO1)c1ccccc1Oc1ncnc(Oc2ccccc2Cl)c1F`: the Potency result in [2], in assay [3], in assay [4], in [5], in [6] and in [10] was “inactive” throughout. In addition, the Potency result in assay [16] is “inactive”. For the same compound, the values for the Potency in assay [8], in [9] and in assay [13] were 15.3 µM (active), 21.7 µM (active) and 27.3 µM (active), respectively.

As to `BrCC(Br)(Br)Br`, the Potency result in [1], in [2], in [4], in assay [5], in [6] and in [7] was “inactive” each time. Further, the Potency result in assay [14], in [9], in [20], in assay [10], in [16] and in assay [13] was “inactive” each time.

Turning to `Nc1nc(N)c(N)c(N)n1`, the Potency result in [1], in assay [2], in assay [3], in assay [6], in [7] and in [8] was “inactive” throughout. In addition, the Potency entry in [9], in assay [10] and in assay [13] was “inactive” in each case.

As for `Oc1ccc([C@H]2CNCc3c2ccc(O)c3O)cc1O`, the Potency entry in assay [17], in assay [19], in assay [2], in assay [3], in assay [4] and in assay [5] was “inactive” each time. Moreover, the Potency entry in assay [6], in [14], in [9], in [10] and in assay [16] was “inactive” throughout. In addition, in assay [13], the Potency is 26.6 µM (active).
